Among the test systems are SR leukemia; RPMI-8226 leukemia; OVCAR-8 ovarian; OVCAR-5 ovarian; OVCAR-4 ovarian; SK-OV-3 ovarian; IGROV1 ovarian; OVCAR-3 ovarian; HS 578T breast; NCI/ADR-RES ovarian.
Assay in all cases: NCI-60 one-dose screen, 48 h (100 = growth as untreated, 0 = no growth, -100 = all killed)
Common to all, as to conditions: 10 µM unless noted

About 83,000 compounds went through this panel and 20% of them were active in at least one assay; those are over-represented in the sample as a whole.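 48-hour exposure, single concentration, 96-well plates; percent growth endpoint where 0 means no net growth. Active: below 10.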 Unmarked numbers belong to inactive results. Active and inactive are the calls of the source.

In PubChem BioAssay (NCI) one finds growth data, which are given here for 13 compounds.

Consider `NCCn1cc(-c2nc(-c3c[nH]c4ncccc34)cs2)c2cc(Br)ccc21`, for which the growth is 15.2% with SR leukemia; 43.3% in the assay on RPMI-8226 leukemia; 91.6% with OVCAR-8 ovarian; 89.4% in the assay with OVCAR-5 ovarian; 54.7% in the assay with OVCAR-4 ovarian; 90.8% in the assay on SK-OV-3 ovarian. The growth is 43.6% with IGROV1 ovarian, 82.4% in the assay on OVCAR-3 ovarian, 83.1% in the assay on HS 578T breast and 90% in the assay with NCI/ADR-RES ovarian.

As for `Cn1cc(-c2csc(-c3cn(CCN)c4ccc(Br)cc34)n2)c2cccnc21`, the growth with SR leukemia is 9.41% (active); in the assay with RPMI-8226 leukemia it was 59.5%; with OVCAR-8 ovarian, 76.5%; in the assay with OVCAR-5 ovarian it was 76.5%; in the assay on OVCAR-4 ovarian, 54.3%; with SK-OV-3 ovarian, 91.6%. The growth in the assay on IGROV1 ovarian was 38.8%; in the assay on OVCAR-3 ovarian, 72.5%; in the assay on HS 578T breast, 74.5%; with NCI/ADR-RES ovarian, 86.4%.

Turning to `COc1cc(/C=N/NC(=S)NNC(=S)NC2CCCCC2)cc(OC)c1OC`, the growth in the assay on SR leukemia was 96.9%; in the assay with RPMI-8226 leukemia, 70.1%; in the assay on OVCAR-8 ovarian, 97.8%; in the assay with OVCAR-5 ovarian it was 106%; in the assay on OVCAR-4 ovarian, 86.3%; in the assay on SK-OV-3 ovarian, 110%. Also, the growth is 89.9% in the assay on IGROV1 ovarian, 103% with OVCAR-3 ovarian, 106% in the assay on HS 578T breast and 97.5% in the assay with NCI/ADR-RES ovarian.

Turning to `COC(=O)[C@]12CC[C@@H](C(/C=C/c3cccnc3)=N/O)[C@@H]1[C@H]1CC[C@@H]3[C@@]4(C)CC(=C/c5cccnc5)/C(=N/O)C(C)(C)[C@@H]4CC[C@@]3(C)[C@]1(C)CC2`, the growth in the assay with SR leukemia was 11.4%; with RPMI-8226 leukemia, 1.81% (active); with OVCAR-8 ovarian, 39%; in the assay on OVCAR-5 ovarian it was 60.6%; in the assay with OVCAR-4 ovarian, 40.8%; with SK-OV-3 ovarian, 64.7%. For the same compound, the growth is 16.9% with IGROV1 ovarian, 37.4% in the assay with OVCAR-3 ovarian, 78.6% in the assay on HS 578T breast and 33.6% with NCI/ADR-RES ovarian.

On to `CC(C)(C)c1ccc(OP(=S)(N/N=C/c2ccccc2O)Oc2ccc(C(C)(C)C)cc2)cc1`, for which the growth was 61.6% in the assay on SR leukemia; 45.8% in the assay with RPMI-8226 leukemia; 82.8% in the assay on OVCAR-8 ovarian; 91.6% in the assay with OVCAR-5 ovarian; 65.1% in the assay with OVCAR-4 ovarian; 65.2% in the assay on SK-OV-3 ovarian. For the same compound, the growth is 63.5% with IGROV1 ovarian, 47.5% in the assay with OVCAR-3 ovarian, 94.5% in the assay on HS 578T breast and 87.8% in the assay with NCI/ADR-RES ovarian.

Consider `O=C(NO)c1ccc(Cn2c(=O)n(CCc3ccc(O)cc3)c(=O)c3ccccc32)cc1`, for which the growth in the assay with SR leukemia was 16.5%; in the assay with RPMI-8226 leukemia, 31.6%; in the assay on OVCAR-8 ovarian, 36.2%; in the assay with OVCAR-5 ovarian, 86%; with OVCAR-4 ovarian, 56.4%; with SK-OV-3 ovarian, 86.7%. For the same compound, the growth is 74.9% with IGROV1 ovarian, 18.9% in the assay with OVCAR-3 ovarian, 58.8% in the assay with HS 578T breast and 92.8% in the assay on NCI/ADR-RES ovarian.

Consider `C[C@@H]1CCCCCCCCC[C@H](O)C(=O)C[C@@H](SC[C@@H](O)C(=O)O)C(=O)O1`, for which the growth in the assay with SR leukemia is 74.4%; in the assay with RPMI-8226 leukemia, -2.38% (active); in the assay on OVCAR-8 ovarian, 94.5%; in the assay on OVCAR-5 ovarian, 104%; in the assay on OVCAR-4 ovarian, 110%; in the assay on SK-OV-3 ovarian, 104%. Moreover, the growth with IGROV1 ovarian was 115%; in the assay on OVCAR-3 ovarian it was 107%; in the assay with HS 578T breast it was 113%; in the assay with NCI/ADR-RES ovarian, 106%.

As for `O=S(=O)(NCCNc1cc(-c2cn(-c3ccccc3)nc2-c2cccc(O)c2)ccn1)c1ccc(C(F)(F)F)cc1`, the growth is -23.1% (active) in the assay with SR leukemia; 18.5% with RPMI-8226 leukemia; 48.3% in the assay on OVCAR-8 ovarian; 62.7% in the assay with OVCAR-5 ovarian; 39% with OVCAR-4 ovarian; 54% in the assay with SK-OV-3 ovarian. In addition, the growth in the assay on IGROV1 ovarian is 43.3%; in the assay on OVCAR-3 ovarian, 49.2%; in the assay on HS 578T breast, 48.6%; in the assay with NCI/ADR-RES ovarian it was 43.4%.

For the compound `CC(=O)n1c(/C(C#N)=C/c2ccc(N(C)C)cc2)cc2ccccc21`, the growth in the assay on SR leukemia was 26.8%; in the assay on RPMI-8226 leukemia it was 16.2%; in the assay on OVCAR-8 ovarian, 40.3%; in the assay on OVCAR-5 ovarian it was 60.7%; with OVCAR-4 ovarian it was 76.8%; with SK-OV-3 ovarian, 34.8%. Besides, the growth with IGROV1 ovarian is 40.3%; with OVCAR-3 ovarian, 8.84% (active); with HS 578T breast it was 11.9%; with NCI/ADR-RES ovarian, 16.7%.

With `Cn1c2c(Cl)c(Cl)ccc2c2c(C#N)c[nH]c(=O)c21`, the growth is 112% in the assay with SR leukemia; 65.2% in the assay on RPMI-8226 leukemia; 91.2% with OVCAR-8 ovarian; 123% in the assay on OVCAR-5 ovarian; 99.5% with OVCAR-4 ovarian; 107% in the assay on SK-OV-3 ovarian. In addition, the growth is 89.5% with IGROV1 ovarian, 110% in the assay on OVCAR-3 ovarian, 84.5% with HS 578T breast and 103% with NCI/ADR-RES ovarian.

Turning to `CC(C)c1cc(C(=O)O)c(O)c(C(C)C)c1.CC(C)c1cc(C(=O)O)c(O)c(C(C)C)c1.[Mn]`, the growth is 93.5% in the assay with SR leukemia; 98% in the assay with RPMI-8226 leukemia; 101% in the assay on OVCAR-8 ovarian; 116% with OVCAR-5 ovarian; 96.3% in the assay with OVCAR-4 ovarian; 110% in the assay with SK-OV-3 ovarian. Further, the growth was 114% in the assay with IGROV1 ovarian, 96.9% in the assay with OVCAR-3 ovarian, 107% in the assay on HS 578T breast and 118% with NCI/ADR-RES ovarian.

For `Oc1ccc(Nc2ccccc2)cc1`, the growth is 94.2% with SR leukemia; 97.5% in the assay on RPMI-8226 leukemia; 96% with OVCAR-8 ovarian; 123% in the assay with OVCAR-5 ovarian; 70.5% in the assay on OVCAR-4 ovarian; 97.9% with SK-OV-3 ovarian. Moreover, the growth in the assay with IGROV1 ovarian is 101%; with OVCAR-3 ovarian, 94.2%; in the assay with HS 578T breast it was 105%; in the assay with NCI/ADR-RES ovarian, 87.8%.

As for `CC1(C)C=CC[C@]2(C)[C@H]3CC[C@@H]4[C@H]5[C@H](C(=O)/C=C/c6cccnc6)CC[C@]5(CO)CC[C@@]4(C)[C@]3(C)CC[C@@H]12`, the growth in the assay with SR leukemia was -26.9% (active); in the assay on RPMI-8226 leukemia, -18.5% (active); in the assay with OVCAR-8 ovarian it was -11.7% (active); in the assay on OVCAR-5 ovarian it was -74.3% (active); with OVCAR-4 ovarian, -14.5% (active); with SK-OV-3 ovarian, -46.6% (active). Further, the growth was -54.5% (active) with IGROV1 ovarian, -94.6% (active) with OVCAR-3 ovarian, -42.9% (active) with HS 578T breast and -32.2% (active) in the assay with NCI/ADR-RES ovarian.
